PubChem BioAssay (Tox21)
Inconclusive results are not listed. A number with no mark means an inactive call. Calls of active or inactive are those of the source. Calls follow the shape of the dose curve; as a rule, active = well fitted cell-killing curve with a large enough effect in the repeat runs; inconclusive = weak or mixed curves, or effect the other way; inactive = flat fitted curve, though single readings scatter.

Assay: cAMP Responsive Elements (CRE) small molecule agonists, cell-based qHTS assay: qHTS cell viability counter screen (AID 2060914); also: nearly all actives have a fitted effect of over 50% in size
Conditions: CRE-bla HEK293T viability, CellTiter-Glo luminescence, 5 h; series mostly up to 92.4 µM; activity change, negative = cytotoxicity: at the top concentration
Summary of the method: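 Cells are seeded and incubated 18 h, treated with compounds in DMSO for 3 h, read for the bla reporter, then given CellTiter-Glo; luminescence is measured after 30 min at room temperature.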
% is scaled to controls: 0 for no effect and ±100 for the full control effect.

SMILES | activity change, negative = cytotoxicity | Potency
OC(C#CCN1CCCC1)(c1ccccc1)c1ccccc1 | 9.1% [at 42.5 µM] | –
CCCCCCCCC(C)=O | 3.62% | –
CC[C@H](C)C(=O)O[C@H]1C[C@@H](C)C=C2C=C[C@H](C)[C@H](CC[C@@H]3C[C@@H](O)CC(=O)O3)[C@H]21 | – | inactive
CCCCCCCC(=O)OCC | 0.963% | –
COC(=O)c1ccccc1 | – | inactive
CCCCCCCCCCC | 8.78% | –
Cc1ccc(CCn2c3c(c4cc(Cl)ccc42)CN(C)CC3)cn1 | 1.69% [at 42.5 µM] | –
OC1(c2ccccc2)CCNCC1 | -0.506% [at 42.5 µM] | –
COC(=O)c1cc(S(N)(=O)=O)ccc1OC | 0.304% [at 42.5 µM] | –
CCCCC(CC)COC(=O)/C=C/c1ccc(OC)cc1 (stereo not given) | – | inactive
C=CC(C)(C)C | -0.611% | –
Nc1ccccc1O | 3.27% | –
CN1C(=O)OC(C)(C)C1=O | -2.6% | –
O=C(O)c1cccc(C[C@@H]2COc3ccc(OCc4nc5cc(F)ccc5s4)cc3[C@@H]2O)c1 | -0.394% | –
COc1cc(/C=C/C(=O)O[C@H]2CC[C@]34C[C@]35CC[C@]3(C)[C@@H]([C@H](C)CCC=C(C)C)CC[C@@]3(C)[C@@H]5CC[C@H]4C2(C)C)ccc1O | 0.0451% [at 42.5 µM] | –
CCN(CC)CCNC(C(=O)OCCC(C)C)c1ccccc1 (stereo not given) | 7.19% [at 42.5 µM] | –
CNC[C@H](O)c1ccc(O)c(O)c1 | – | inactive
CCCC(O)C(O)CO (stereo not given) | 18.1% | –
COc1cc(N)c(Cl)cc1C(=O)NC1CCN(Cc2ccccc2)CC1 | 24.7% [at 42.5 µM] | –
Clc1ccc2cc3ccccc3cc2c1 | 0.489% | –

SMILES | activity change, negative = cytotoxicity | Potency
CC(=O)CCC(C)C | – | inactive
CC1(C)CC(=O)CC(C)(C)N1 | -6.66% | –
CC(C)C/C=C(\C=O)c1ccccc1 | -14% | –
CCCCCCCC/C=C/CCCCCCCC1=NCCN1CCO | -2.51% | –
C=CCOCC(O)CS(=O)(=O)O (stereo not given) | -21.9% | –
O=C(Cl)c1ccc(F)c(Cl)c1 | -0.536% | –
CS(=O)(=O)c1ccc([C@@H](O)[C@@H](CF)NC(=O)C(Cl)Cl)cc1 | 0.252% [at 42.5 µM] | –
NC(=O)c1ccccc1 | -4.39% | –
OC1OC[C@@H](O)[C@H](O)[C@H]1O (stereo not given in full) | 6.97% | –
CC(=O)O[C@]1(C(C)=O)CC[C@H]2[C@@H]3C=C(C)C4=CC(=O)CC[C@]4(C)[C@H]3CC[C@@]21C | – | inactive
COc1ccc(/C=N/NC(=O)c2ccncc2)cc1OC | 8.47% [at 42.5 µM] | –
CCOC(=O)C1CC(=O)C(=C(O)C2CC2)C(=O)C1 (stereo not given) | 13.3% | –
CCCc1ccccc1 | 1.66% | –
O=C1OC2(c3ccc(O)cc3Oc3cc(O)ccc32)c2ccc(N=C=S)cc21 | -0.491% | –
COc1ccc2cc(C=O)ccc2c1 | 21.5% [at 42.5 µM] | –
NC(=O)CCCCC(N)=O | 10.1% | –
FC(F)(F)C(F)(F)C(F)(F)C(F)(F)CCI | -0.634% [at 42.5 µM] | –
COc1ccccc1C=O | 0.373% | –
C=CCCCCCCCCCC | – | inactive
COc1c(Br)cc(Br)c(C)c1Br | 0.126% | –
